# Assay results published in PubChem BioAssay (Tox21).
# Where “and” joins values, the source holds several entries; their conditions need not be identical. Equal values may be shown once. Records with an inconclusive call do not appear. Entries that show only a call come without a potency. Some compounds were tested as several samples or in several runs, with calls that do not always agree. Calls of active or inactive are those of the source. Unless noted, calls come from the whole dose curve; as a rule, active = well fitted curve in the direction sought with a large enough effect in the repeat runs; inconclusive = weak or mixed curves; inactive = no such curve, though single readings can be large; an effect the other way counts as inactive or inconclusive.
# Key:
# [1] = qHTS assay to identify small molecule antagonists of the estrogen receptor alpha (ER-alpha) signaling pathway using the BG1 cell line in the presence of 0.1 nM 17-beta-estradiol - cell viability counter screen (AID 1259241); note: nearly all actives have a fitted effect of over 40% in size; note: potency is the fitted concentration of half-maximal effect
# Procedure, shortened: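 Cytotoxicity counter-screen: live-cell protease activity measured by fluorescence (30 min reagent step) in the same wells. Cells were VM7Luc4E2 with endogenous ER-alpha and ERE-driven luciferase, treated 22 hr at 37C alongside 0.1 nM 17beta-estradiol final.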
# [2] = qHTS assay to identify small molecule HDAC inhibitors (AID 1259364);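 note: wild-type HCT-116 cells with endogenous class I/II HDAC activity; top concentration of the series differs between compounds; nearly all actives have a fitted effect of over 45% in size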
# Procedure, shortened: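 Screening used wild-type human colon HCT-116 cells incubated overnight, dosed with compounds for 2 hours, and assayed with a homogeneous luminogenic HDAC I/II reagent for 30 minutes at room temperature.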
# [3] = qHTS assay to identify small molecule HDAC inhibitors - cell viability counter screen (AID 1259365); note: nearly all actives have a fitted effect of over 50% in size; note: potency is the fitted concentration of half-maximal effect
# Procedure, shortened: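 CellTiter-Glo luminescence (30 min, room temperature) reported viability after a 2 h compound exposure at 37 C. Cells: wild-type HCT-116, 1,500 per well, seeded the night before.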
# [4] = qHTS assay to identify small molecule agonists of the sonic hedgehog signaling (Shh) pathway (AID 1259368; calls by dose curve;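 note: NIH/3T3-derived 3T3Gli1-Luc cells carrying a stable Gli1-driven firefly luciferase reporter; series mostly up to about 92 µM; nearly all actives have a fitted effect of over 15% in size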)
# Procedure, shortened: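 Hedgehog pathway agonism scored by increased firefly luciferase luminescence in 3T3Gli1-Luc cells treated 24 hr at 37 C; detection used a 30 min room-temperature reagent incubation.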
# [5] = biological target: Estrogen receptor beta (Homo sapiens) (UniProt Q92731); test: qHTS assay to identify small molecule agonists of the estrogen receptor beta (ER-beta) signaling pathway (AID 1259377; active = well fitted activation curve with a large enough effect in the signal ratio in the repeat runs, not every such curve was filed as active; the % refers to the signal ratio)
# Procedure, shortened: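 Ratiometric beta-lactamase FRET read-out came after 2 h substrate loading at room temperature. It followed 16 h compound treatment at 37C of GripTite HEK293T cells carrying a UAS-bla reporter, plated in 2% charcoal-stripped FBS medium.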
# [6] = qHTS assay to identify small molecule agonists of the androgen receptor (AR) signaling pathway in the presence of an antagonist - cell viability counter screen (AID 1259379); note: nearly all actives have a fitted effect of over 25% in size; note: potency is the fitted concentration of half-maximal effect
# Procedure, shortened: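 MDA-kb2 viability measured by CellTiter-Fluor fluorescence in the same wells as the luciferase signal; nilutamide 3.0uM final; 15-point compound titration; 16 hr at 37C.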
# [7] = qHTS assay to identify small molecule agonists of the estrogen receptor beta (ER-beta) signaling pathway - cell viability counter screen (AID 1259380); note: nearly all actives have a fitted effect of over 30% in size; note: potency is the fitted concentration of half-maximal effect
# Procedure, shortened: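 Measured: luminescence from CellTiter-Glo after 30 min at room temperature, added to wells already read for the LiveBLAzer FRET reporter (2 hr substrate); ER-beta-UAS-bla HEK293T cells had 16 hr compound treatment at 37C, 5% CO2.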
# [8] = biological target: Estrogen receptor (Homo sapiens) (UniProt P03372); test: qHTS assay to identify small molecule agonists of the estrogen receptor alpha (ER-alpha) signaling pathway in the presence of an antagonist (AID 1259383; calls by dose curve; note: top concentration of the series differs between compounds; nearly all actives have a fitted effect of over 15% in size)
# Procedure, shortened: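 Quantitative HTS confirmation: compounds titrated at 15 concentrations onto estrogen-deprived VM7Luc4E2 cells carrying a four-ERE luciferase construct, with ICI-182,780 present at 10.0nM final. Signal is luminescence after 22hr exposure.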
# [9] = qHTS assay to identify small molecule agonists or antagonists of the thyroid stimulating hormone receptor (TSHR) signaling pathway - wild type cell line counter screen (AID 1259384; calls by dose curve)
# Procedure, shortened: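 Wild-type HEK293 cells were plated 18 h at 37 C/5% CO2, pin-dosed with compound plus Ro20-1724 medium, held 30 min at room temperature, then given cAMP-d2 and anti-cAMP-cryptate; fluorescence was read after 1 h. Fifteen concentrations, triplicate.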
# [10] = biological target: Thyrotropin receptor (Homo sapiens) (UniProt P16473); test: qHTS assay to identify small molecule antagonists of the thyroid stimulating hormone receptor (TSHR) signaling pathway (AID 1259385; calls by dose curve; note: nearly all actives have a fitted effect of over 20% in size; note: potency is the fitted concentration of half-maximal effect)
# Procedure, shortened: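 TSHR-HEK293 cells were plated and held 18 h at 37C/5% CO2, then given compound plus Ro20-1724 and stimulated with TSH at 1.5 ng/mL final. After 30 min at room temperature, cAMP was detected with cAMP-d2/anti-cAMP-cryptate (1 h) by fluorescence.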
# [11] = qHTS assay to identify small molecule phospholipidosis (PLD) inducers (AID 1259344; active = well fitted curve in the direction sought with a large enough effect; an effect the other way counts as inactive or inconclusive)
# Procedure, shortened: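 Cells (HepG2, 900 per well) attach for 4 h, receive LipidTOX Red and compound together, incubate 24 h at 37 C, are fixed 30 min with paraformaldehyde/Hoechst, then imaged at one site per well.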
# [12] = qHTS assay to identify small molecule agonists of the sonic hedgehog signaling (Shh) pathway - cell viability counter screen (AID 1259366); note: nearly all actives have a fitted effect of over 50% in size; note: potency is the fitted concentration of half-maximal effect
# Procedure, shortened: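 Cytotoxicity counter screen: CellTiter-Fluor reagent added after 23 h compound exposure, then 1 h at 37C and fluorescence read. Cells were 3T3 Gli1-Luc, seeded 2,000 per well and dosed 4 h post-plating.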
# [13] = qHTS assay to identify small molecule antagonists of the sonic hedgehog signaling (Shh) pathway - cell viability counter screen (AID 1259367); note: nearly all actives have a fitted effect of over 55% in size; note: potency is the fitted concentration of half-maximal effect
# Procedure, shortened: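 Cytotoxicity was assessed in parallel with Shh reporter activity by measuring live-cell protease fluorescence (CellTiter-Fluor) in NIH/3T3 cells stably carrying Gli1-Luc, treated with compound under conditioned medium stimulation for 23 hr plus 1 hr reagent incubation.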
# [14] = qHTS assay to identify small molecule antagonists of the sonic hedgehog signaling (Shh) pathway (AID 1259369; calls by dose curve; note: nearly all actives have a fitted effect of over 45% in size; note: potency is the fitted concentration of half-maximal effect)
# Procedure, shortened: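 NIH/3T3 stable Gli1-Luc clone, 2,000 cells/well, 4hr settle; cpd + conditioned medium 24hr; Luc reagent 30min RT; luminescence.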
# [15] = biological target: Estrogen receptor beta (Homo sapiens) (UniProt Q92731); test: qHTS assay to identify small molecule antagonists of the estrogen receptor beta (ER-beta) signaling pathway (AID 1259378; active = well fitted inhibition curve with a large enough effect in the signal ratio in the repeat runs, not every such curve was filed as active; the % refers to the signal ratio; note: potency is the fitted concentration of half-maximal effect)
# Procedure, shortened: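 ER-beta-UAS-bla HEK293T (GripTite) cells in 2% charcoal-stripped FBS medium were preincubated 6 hr at 37C, dosed with compound, then stimulated with 1 nM E2 (final) for 16 hr; beta-lactamase reporter read by B/G FRET fluorescence after 2 hr substrate loading.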
# [16] = biological target: Estrogen receptor (Homo sapiens) (UniProt P03372); test: qHTS assay to identify small molecule antagonists of the estrogen receptor alpha (ER-alpha) signaling pathway using the BG1 cell line in the presence of 0.1 nM 17-beta-estradiol (AID 1259244); note: nearly all actives have a fitted effect of over 50% in size; note: potency is the fitted concentration of half-maximal effect
# Procedure, shortened: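 Compounds were tested against 0.1 nM (final) 17beta-estradiol in VM7Luc4E2 cells, which express full-length ER-alpha and an ERE-luciferase reporter; luminescence was recorded following 22 h exposure.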
# [17] = qHTS assay to identify small molecule antagonists of the estrogen receptor beta (ER-beta) signaling pathway - cell viability counter screen (AID 1259382); note: nearly all actives have a fitted effect of over 55% in size; note: potency is the fitted concentration of half-maximal effect
# Procedure, shortened: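 Readout: luminescence, CellTiter-Glo, same wells as bla assay. System: ER-beta-UAS-bla GripTite HEK293T, 2% charcoal-stripped FBS. Exposure: compounds plus 1nM 17-beta-estradiol, 16 hr, 37C.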
# [18] = biological target: Androgen receptor (Homo sapiens) (UniProt P10275); test: qHTS assay to identify small molecule agonists of the androgen receptor (AR) signaling pathway in the presence of an antagonist (AID 1259381; calls by dose curve; note: nearly all actives have a fitted effect of over 15% in size)
# Procedure, shortened: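 Luminescent ONE-Glo read, 30min at room temperature, follows 16hr compound exposure (15 concentrations) of MDA-kb2 cells at 37C, 0% CO2, with nilutamide added at 3.0uM final.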
# Estrogen receptor (Homo sapiens), sequence (P03372 whole entry, looked up): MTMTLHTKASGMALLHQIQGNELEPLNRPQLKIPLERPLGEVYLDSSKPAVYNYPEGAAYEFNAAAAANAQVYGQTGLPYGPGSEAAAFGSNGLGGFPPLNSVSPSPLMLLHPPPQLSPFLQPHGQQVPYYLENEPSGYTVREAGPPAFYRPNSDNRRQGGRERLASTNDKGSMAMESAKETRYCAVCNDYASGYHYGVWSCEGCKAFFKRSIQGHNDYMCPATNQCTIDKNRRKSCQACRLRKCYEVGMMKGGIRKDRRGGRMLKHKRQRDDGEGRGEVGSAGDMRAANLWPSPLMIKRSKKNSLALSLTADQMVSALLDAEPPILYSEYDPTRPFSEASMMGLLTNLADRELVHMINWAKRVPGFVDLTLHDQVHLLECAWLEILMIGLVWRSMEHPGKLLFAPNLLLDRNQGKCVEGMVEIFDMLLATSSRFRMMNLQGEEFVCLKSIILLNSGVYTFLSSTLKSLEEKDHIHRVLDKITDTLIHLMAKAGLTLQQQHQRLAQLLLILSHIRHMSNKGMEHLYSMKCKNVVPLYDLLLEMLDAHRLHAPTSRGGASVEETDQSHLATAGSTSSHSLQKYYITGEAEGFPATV
# Thyrotropin receptor (Homo sapiens), sequence (P16473 whole entry, looked up): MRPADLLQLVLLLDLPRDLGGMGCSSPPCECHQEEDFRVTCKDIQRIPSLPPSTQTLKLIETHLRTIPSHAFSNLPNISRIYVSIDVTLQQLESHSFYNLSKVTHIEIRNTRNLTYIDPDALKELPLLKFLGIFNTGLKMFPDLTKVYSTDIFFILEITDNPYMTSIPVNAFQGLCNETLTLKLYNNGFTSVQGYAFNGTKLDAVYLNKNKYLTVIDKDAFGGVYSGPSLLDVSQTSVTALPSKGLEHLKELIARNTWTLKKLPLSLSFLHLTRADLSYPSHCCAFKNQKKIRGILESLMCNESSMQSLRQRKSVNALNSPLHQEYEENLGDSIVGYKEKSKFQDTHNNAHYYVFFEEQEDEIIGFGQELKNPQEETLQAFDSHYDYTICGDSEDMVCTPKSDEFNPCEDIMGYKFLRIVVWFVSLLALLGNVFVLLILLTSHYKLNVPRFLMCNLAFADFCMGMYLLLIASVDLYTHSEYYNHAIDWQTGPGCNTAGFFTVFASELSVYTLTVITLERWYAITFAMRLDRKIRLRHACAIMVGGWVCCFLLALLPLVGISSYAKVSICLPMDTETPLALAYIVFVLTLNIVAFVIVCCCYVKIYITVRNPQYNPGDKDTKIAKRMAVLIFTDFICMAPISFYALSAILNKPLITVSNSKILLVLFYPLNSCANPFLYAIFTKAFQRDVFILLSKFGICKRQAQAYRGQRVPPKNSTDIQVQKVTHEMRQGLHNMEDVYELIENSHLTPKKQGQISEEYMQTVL
# Estrogen receptor beta (Homo sapiens), sequence (Q92731 whole entry, looked up): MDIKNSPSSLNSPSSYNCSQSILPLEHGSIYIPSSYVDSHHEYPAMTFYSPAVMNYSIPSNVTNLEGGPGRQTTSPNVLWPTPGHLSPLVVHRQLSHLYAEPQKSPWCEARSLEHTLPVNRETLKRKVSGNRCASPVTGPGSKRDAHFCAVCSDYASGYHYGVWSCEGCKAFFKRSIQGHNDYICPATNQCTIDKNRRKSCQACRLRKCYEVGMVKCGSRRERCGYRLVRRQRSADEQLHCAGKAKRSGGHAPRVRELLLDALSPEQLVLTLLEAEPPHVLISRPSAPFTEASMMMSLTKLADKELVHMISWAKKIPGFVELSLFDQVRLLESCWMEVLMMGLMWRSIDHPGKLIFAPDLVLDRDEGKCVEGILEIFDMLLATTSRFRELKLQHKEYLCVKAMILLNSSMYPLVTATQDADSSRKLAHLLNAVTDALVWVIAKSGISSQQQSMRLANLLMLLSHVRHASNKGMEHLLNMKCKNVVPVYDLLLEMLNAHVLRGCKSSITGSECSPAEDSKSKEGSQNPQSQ
# Androgen receptor (Homo sapiens), sequence (P10275 whole entry, looked up): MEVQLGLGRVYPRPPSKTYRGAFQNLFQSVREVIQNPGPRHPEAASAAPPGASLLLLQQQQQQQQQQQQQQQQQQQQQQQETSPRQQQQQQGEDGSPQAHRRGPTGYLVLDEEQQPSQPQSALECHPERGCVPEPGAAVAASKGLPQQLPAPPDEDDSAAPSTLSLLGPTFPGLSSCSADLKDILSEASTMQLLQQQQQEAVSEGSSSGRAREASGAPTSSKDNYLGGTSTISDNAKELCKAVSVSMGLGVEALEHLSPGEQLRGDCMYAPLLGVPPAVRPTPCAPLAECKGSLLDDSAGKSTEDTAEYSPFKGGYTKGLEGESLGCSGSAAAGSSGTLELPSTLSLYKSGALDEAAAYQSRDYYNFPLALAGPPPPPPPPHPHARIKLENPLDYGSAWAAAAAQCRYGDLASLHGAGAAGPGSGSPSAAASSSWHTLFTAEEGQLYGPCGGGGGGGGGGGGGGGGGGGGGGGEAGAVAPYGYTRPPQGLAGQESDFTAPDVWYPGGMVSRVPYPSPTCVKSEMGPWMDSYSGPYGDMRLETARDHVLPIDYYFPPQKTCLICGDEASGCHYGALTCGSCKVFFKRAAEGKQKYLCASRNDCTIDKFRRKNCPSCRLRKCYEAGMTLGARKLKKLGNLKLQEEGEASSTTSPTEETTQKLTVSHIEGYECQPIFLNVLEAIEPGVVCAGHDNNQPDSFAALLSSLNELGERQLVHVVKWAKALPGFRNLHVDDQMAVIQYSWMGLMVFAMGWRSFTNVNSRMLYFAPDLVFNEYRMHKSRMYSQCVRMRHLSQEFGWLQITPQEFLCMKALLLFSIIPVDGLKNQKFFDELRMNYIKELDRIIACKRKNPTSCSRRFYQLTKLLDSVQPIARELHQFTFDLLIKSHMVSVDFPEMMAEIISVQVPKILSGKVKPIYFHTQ
Compound,Potency [1],Potency [2],Potency [3],Potency [4],Potency [5],Potency [6],Potency [7],Potency [8],outcome [9],Potency [10],Potency [11],Potency [12],Potency [13],Potency [14],Potency [15],Potency [16],Potency [17],Potency [18]
CCCCCCCCn1sc(Cl)c(Cl)c1=O,inactive,inactive,inactive,inactive,inactive,27.3 µM (active),12.2 µM (active),inactive,inactive,61.1 µM (active),,,,,,,,
CC1=C(C(=O)OC(C)C)C(c2cccc([N+](=O)[O-])c2)C(C(=O)OC2CN(C(c3ccccc3)c3ccccc3)C2)=C(N)N1 (stereo not drawn),inactive,inactive,inactive,inactive,,,29.8 µM (active),,inactive,inactive,inactive,23.7 µM (active),26.6 µM (active),29.8 µM (active),16.8 µM (active),,,
CCCCCCCCCCCCCCCS(=O)(=O)Oc1ccccc1,inactive,inactive,inactive,inactive,inactive,,inactive,inactive,inactive,inactive,,inactive,,inactive,inactive,inactive,inactive,
O=[N+]([O-])c1cc(Cl)c(Cl)c(Cl)c1Cl,68.3 µM (active),inactive,,inactive,,24.2 µM (active),inactive,,,inactive,,24.2 µM (active),inactive,inactive,,,inactive,
O=C1C=CC(=O)N1c1ccc(Cc2ccc(N3C(=O)C=CC3=O)cc2)cc1,inactive,,inactive,inactive,,48.6 µM (active),48.6 µM (active),inactive,,48.6 µM (active),,7.7 µM (active),21.7 µM (active),,,,,
Cc1cc2c(cc1C(F)(F)F)N(C(=O)Nc1ccc(Oc3cccnc3C)nc1)CC2,inactive,inactive,inactive,inactive,,55.3 µM (active),,inactive,,,,inactive,inactive,,19.6 µM (active),31.1 µM (active),inactive,
OCCCCCCCCCCCCBr,inactive,inactive,inactive,inactive,inactive,,inactive,,inactive,inactive,,inactive,inactive,,55.3 µM (active),,inactive,
NC(=NCCCCCCN=C(N)/N=C(\N)Nc1ccc(Cl)cc1)/N=C(\N)Nc1ccc(Cl)cc1,inactive,inactive,44.1 µM (active) and 60.8 µM (active) and inactive,inactive,,62.2 µM (active) and 60.8 µM (active) and inactive,,,inactive,inactive,inactive,48.1 µM (active) and 24.8 µM (active) and 54.2 µM (active),60.6 µM (active) and 43 µM (active) and inactive,21.5 µM (active) and 27.2 µM (active) and 19.2 µM (active),,,60.6 µM (active) and 48.3 µM (active) and 44.1 µM (active),
NC(=O)CC[C@@H]1NC(=O)[C@H](Cc2ccccc2)NC(=O)[C@H](Cc2ccc(O)cc2)NC(=O)CCSSC[C@@H](C(=O)N2CCC[C@H]2C(=O)N[C@@H](CCCN=C(N)N)C(=O)NCC(N)=O)NC(=O)[C@H](CC(N)=O)NC1=O,inactive,inactive,inactive,inactive,,inactive,inactive,,,inactive,inactive,inactive,inactive,,,,inactive,
CCCCCCCCS(=O)C(C)Cc1ccc2c(c1)OCO2 (stereo not drawn),inactive,inactive,inactive,inactive,inactive,,,inactive,inactive,,,,,31.2 µM (active),,,inactive,inactive
N#CC1(c2ccc(F)cc2)CCC(=O)CC1,inactive,inactive,,inactive,inactive,inactive,inactive,inactive,inactive,inactive,,inactive,inactive,inactive,inactive,inactive,inactive,inactive
CCCCCOC(=O)CCCC,inactive,inactive,inactive,inactive,inactive,inactive,inactive,inactive,inactive,inactive,,inactive,,inactive,inactive,inactive,inactive,
COc1ccc(CN2CCN(C(c3ccc(F)cc3)c3ccc(F)cc3)CC2)c(OC)c1OC,inactive,inactive,inactive,inactive,,26.6 µM (active),11.9 µM (active),,inactive,,,,,29.8 µM (active),,,10.6 µM (active),
O=c1[nH]sc2ccccc12,61.1 µM (active),,inactive,inactive,inactive,,19.3 µM (active),,inactive,68.6 µM (active),,13.7 µM (active),17.2 µM (active),0.969 µM (active),,54.5 µM (active),27.3 µM (active),
